# Source: PubChem
# Shown are actives, neighbours in structure and some others; about 11% of the full set was active somewhere.
# BAZ2B inh – qHTS Assay for Inhibitors of BAZ2B; AlphaScreen BAZ2B-H3K14Ac peptide displacement; Potency, µM (series often up to 114 µM), inactives show at the highest dose activity change, negative = inhibition, usual class: inhibitors; AID 504333, 2011; Bromodomain adjacent to zinc finger domain protein 2B (Homo sapiens), Q9UIF8; 4.4% of 360,000 active; also: potency is read from the fitted curve at half-maximal effect; % is scaled to controls: 0 for no effect and ±100 for the full control effect; nearly all actives have a fitted effect of over 60% in size
#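 Complex of BAZ2B and biotin-H3K14Ac (50 nM apiece) forms over 30 min at RT, then faces library compounds up to 110 uM for another 30 min; AlphaScreen beads added, 20 min dark incubation, luminescence read.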
# HP1b chromo inh – HTS for Inhibitors of HP1-beta Chromodomain Interactions with Methylated Histone Tails; AlphaScreen HP1-beta / biotin-H3K9me3 peptide binding; Potency, µM (series often up to 114 µM), for the others: top-dose activity change, negative = inhibition, hits mostly inhibitors; AID 540317, 2011; Chromobox protein homolog 1 (Homo sapiens), P83916; 0.56% of 390,000 active; also: potency is read from the fitted curve at half-maximal effect; nearly all actives have a fitted effect of over 70% in size
# Target sequence (P83916 whole entry, looked up): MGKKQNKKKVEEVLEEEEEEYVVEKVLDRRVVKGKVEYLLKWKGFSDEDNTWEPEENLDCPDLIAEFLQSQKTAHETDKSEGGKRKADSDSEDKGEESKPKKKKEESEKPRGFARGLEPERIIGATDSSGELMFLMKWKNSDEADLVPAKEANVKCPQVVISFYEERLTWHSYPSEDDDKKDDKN
#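 Compound inhibition of the preformed complex between 50 nM HP1-beta and 50 nM biotinylated H3K9me3 peptide was read by AlphaScreen. Buffer was PBS pH 7.4 with 0.01% Tween-20. Incubations ran 30 min at room temperature, with 10 ug/mL donor/acceptor beads.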
# G9a block – qHTS Assay for Inhibitors of Histone Lysine Methyltransferase G9a; G9a H3K9 monomethylation, AlphaScreen, 2 h; 8.8% of 350,000 active; Potency, µM (titrated, usually from 102 µM), without a hit: at the top dose activity, negative = inhibition, usual class: inhibitors; AID 504332, 2011; Histone-lysine N-methyltransferase EHMT2 (Homo sapiens), Q96KQ7; also: potency is read from the fitted curve at half-maximal effect; % is scaled to controls: 0 for no effect and ±100 for the full control effect; nearly all actives have a fitted effect of over 75% in size
#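 Readings reflect AlphaScreen signal from monomethyl-H3K9 antibody detection. HMT at 20 nM; substrate b-H3K9 500 nM; cofactor SAM 20 uM; 2 h RT reaction; compounds tested as titrations in qHTS with 15 min preincubation.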
# JMJD2A Tudor – qHTS Assay for Inhibitors of JMJD2A-Tudor Domain; Lysine-specific demethylase 4A (Homo sapiens), O75164; AlphaScreen JMJD2A-Tudor / H3K4me3 peptide binding; Potency, µM (top dose mostly 114 µM), for the others: at the highest dose activity change, negative = inhibition, hits mostly inhibitors; 4.4% of 390,000 active; also: potency is read from the fitted curve at half-maximal effect; % is scaled to controls: 0 for no effect and ±100 for the full control effect; nearly all actives have a fitted effect of over 50% in size
# PI5P4Ka inh – qHTS for Inhibitors of phosphatidylinositol 5-phosphate 4-kinase (PI5P4K). Phosphatidylinositol 5-phosphate 4-kinase type-2 alpha (Homo sapiens), P48426. PI5P4Kalpha enzyme, ADP-Glo luminescence, 60 min; stronger effect = lower value. max response, %. 1.2% of 330,000 active; active = max response of -50% or lower; inconclusive = between -30% and -50%; inactive = -30% or higher; also: value at the top dose of about 77 µM; % is scaled to controls: 0 for no effect and ±100 for the full control effect
# Target sequence (P48426 whole entry, looked up): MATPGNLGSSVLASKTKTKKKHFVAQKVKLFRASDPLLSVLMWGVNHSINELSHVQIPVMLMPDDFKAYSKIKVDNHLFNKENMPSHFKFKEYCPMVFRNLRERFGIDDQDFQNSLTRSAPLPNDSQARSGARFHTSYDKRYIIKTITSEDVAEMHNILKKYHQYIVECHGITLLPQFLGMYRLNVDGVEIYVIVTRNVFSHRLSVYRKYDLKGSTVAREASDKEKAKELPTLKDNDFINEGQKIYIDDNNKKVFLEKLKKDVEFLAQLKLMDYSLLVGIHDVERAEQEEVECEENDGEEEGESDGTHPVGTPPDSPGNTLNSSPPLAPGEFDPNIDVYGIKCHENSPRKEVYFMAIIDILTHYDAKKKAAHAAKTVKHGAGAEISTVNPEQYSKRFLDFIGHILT
#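 Enzyme plus substrate dispensed, test compounds pinned in, then ATP (5 microM final) added. After 60 min at RT, ADP-Glo reagent 1 for 45 min and reagent 2 for 30 min preceded luminescence imaging.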
# L3MBTL1 block – qHTS Assay for the Inhibitors of L3MBTL1. 0.66% of 230,000 active. AlphaScreen L3MBTL1–H3K9me1 peptide binding. Lethal(3)malignant brain tumor-like protein 1 (Homo sapiens), Q9Y468. AID 485360, 2010. Potency, µM (highest dose often 57.1 µM), without a hit: top-dose activity, negative = inhibition, usual class: inhibitors; also: potency is read from the fitted curve at half-maximal effect; % is scaled to controls: 0 for no effect and ±100 for the full control effect; nearly all actives have a fitted effect of over 60% in size
#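 L3MBTL1 50 nM + b-AHA-H3(1-15)K9me1 75 nM, 30 min RT; compound added, 30 min RT; streptavidin donor/Ni-chelate acceptor beads 10 ug/mL each final, 30 min RT dark; AlphaScreen read.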
# * = called active by the depositor; ? = inconclusive; . = no result given; [ ] = remark or other dose. Unless noted, calls follow the shape of the dose curve; as a rule, active = well fitted inhibition curve with a large enough effect; inconclusive = small, poorly fitted or top-dose-only effect; inactive = no such curve, though single readings can be large or run the other way.
SMILES,BAZ2B inh,HP1b chromo inh,G9a block,JMJD2A Tudor,PI5P4Ka inh,L3MBTL1 block
N#Cc1ccc(CN2CCN(C(=O)CNC(=O)Cc3cccc4ccccc34)CC2)cc1,3%,30%,50µM*,-6%,2,3%
CCCCn1cc(S(=O)(=O)c2ccc(Cl)cc2)c(=O)c2cc(F)c(N3CCCCC3)cc21,0%,16%,6%[59 µM],-12%,.,.
O=c1[nH]c(NC2CCCCC2)c([N+](=O)[O-])c(=O)[nH]1,11%,39%,-3%[59 µM],1%,-76*,11%
CCc1ccc(NC(=O)C2CCN(S(=O)(=O)c3c(C)noc3/C=C/c3cccs3)CC2)cc1,.,27%,7%[59 µM],-5%,.,.
N#Cc1nc(-c2ccco2)oc1N1CCN(c2ccccc2)CC1,13µM*,?,?,?,-1,?
CCc1ccccc1NC(=S)NCC1CCN(c2ccc(OC)cc2)C1 (stereo unspecified),22µM*,13µM*,?,35µM*,-3,.
Cc1ccc(NC(=O)CCn2cnc3ccccc3c2=O)cc1Cl,0%,22%,-3%[59 µM],3%,-5,1%
COc1ccc(N2CCN(C(c3cccs3)c3nnnn3C3CCCC3)CC2)cc1 (stereo unspecified),?,-27%,?,?,.,.
CC1CCC/C(=C\Nc2ccccc2C(=O)O)C1=O (stereo unspecified),?,38%,45µM*,-26%,.,1%
Cc1ccc2[nH]c3c(=O)n(CC(=O)N4CCCCC4)ncc3c2c1,8%[57.1 µM],37%,-10%[59 µM],-1%,.,.
COc1ccccc1N1C(=O)CC(Sc2n[nH]c(-c3cccc(C)c3)n2)C1=O (stereo unspecified),-30%,?,1µM*,2.8µM*,1,-7%
O=[N+]([O-])c1cccnc1S(=O)(=O)c1ccccc1,-2%,43%,?,-10%,8,.
O=c1[nH]cnc2c1c(-c1ccccc1)cn2-c1ccc(Br)cc1,1%,2%,5%[59 µM],-4%,2,-7%
Cc1cccc(-c2nsc(SCC(=O)NCc3ccc4c(c3)OCO4)n2)c1,5%,39%,-8%,-3%[57.1 µM],7,-7%
CC(=O)N[C@@H](C)c1nc2ccccc2n1CCCN1CCN(c2nc(-c3ccc(C)cc3)cs2)CC1,?,-17%,45µM*,?,-5,-23%
O=c1c2cc(O)c(O)cc2oc2cc(O)c(C3OC(CO)C(O)C(O)C3O)c(O)c12 (stereo unspecified),13µM*,?,2.8µM*,7.9µM*,1,3.2µM*
NC(=NCc1ccc2c(c1)OCO2)NC(=O)c1ccccc1,40µM*,-22%,?,?,3,?
CCOC(=O)c1c(NC(=O)C(C)Sc2cccc[n+]2[O-])sc2c1CCN(Cc1ccccc1)C2 (stereo unspecified),-10%,-10%,8.9µM*,?,0,-2%
S=C(NC1CCCCC1)N1CCc2[nH]c3ccccc3c2C1,-8%,1%,24%[12.7 µM],-19%,5,-11%
COCCSc1ccccc1C(=O)Nc1cc([N+](=O)[O-])ccc1OC,-17%,18%,40µM*,-14%,2,1%
COc1cc(/C=N/Nc2cccc(C)c2)cc(Br)c1O,45µM*,?,8.9µM*,50µM*,?,-9%
CCC(C)NCCOc1ccccc1C (stereo unspecified),50µM*,?,2.8µM*,3.2µM*,-5,4%
Fc1ccc(OCc2nc3ccccc3s2)cc1,28%,69%,72%,30%,-7,20%
COc1ccccc1-c1oc2ccccc2c1C#CCCO,50µM*,62%,-40%[0.501 µM],?,12,2%
CCCCNC(=S)Nc1ccccc1Cc1ccccc1,50µM*,13%,0%,-25%,-4,-7%
SMILES,BAZ2B inh,HP1b chromo inh,G9a block,JMJD2A Tudor,PI5P4Ka inh,L3MBTL1 block
Cc1cccc2c1N(C)C(=O)C2=O,1%,-4%,-18%,-2%[11.4 µM],14,.
CC1=NN(C(C#N)c2c(C)nn(Cc3ccccc3)c2C)C(C)(C)C1 (stereo unspecified),-5%,29%,35µM*,?,5,3%
COc1ccc(N2C(=O)CC(Sc3nnc(-c4ccccc4)o3)C2=O)cc1 (stereo unspecified),-1%,40%,10µM*,-6%,-5,-3%
C#CCOCCOCCOCCNc1nc(N2CCN(C(=O)Cn3cc(CCO)nn3)CC2)nc(N2CCN(C(=O)[C@H]([C@@H](C)CC)n3cc(CCCN=C(N)N)nn3)CC2)n1,.,33%,.,-14%,1,.
COc1cc(OC)c(Nc2ncnc3onc(-c4cccc(Cl)c4)c23)cc1Cl,-3%,37%,-1%[59 µM],-12%,.,.
COc1ccc(-c2ccc(C)cc2)cc1C1C2C=CCC(C)C2C(=O)N1Cc1ccccc1 (stereo unspecified),.,26%,.,-17%,.,.
CC1CC(C)CN(C(=O)c2ccc3c(c2)N(Cc2ccccc2)CCS3)C1 (stereo unspecified),?,11%,40µM*,?,-2,.
CN1CCN(S(=O)(=O)c2cccc(C(=O)NCc3ccc(Cl)cc3)c2)CC1,.,35%,-2%,-6%,3,1%
CCC1C2CN(C(C)=O)CC=C2C(C#N)=C(N)C1(C#N)C#N (stereo unspecified),-4%,64%,45µM*,-6%,-6,7%
COc1ccc(N2CCN(Cc3cc(OC)c(O)c([N+](=O)[O-])c3)CC2)cc1,50µM*,16µM*,7.1µM*,1µM*,9,-6%
Cc1ccc(Cn2cc(/C=N/Nc3ccc([N+](=O)[O-])cn3)c3ccccc32)cc1,-21%,4%,50µM*,-22%,14,-2%
CC1CN(S(=O)(=O)c2cccc(C(=O)Nc3cc(Cl)ccc3N3CCOCC3)c2)CC(C)O1 (stereo unspecified),12%,41%,-12%[59 µM],-8%,8,0%
CNc1ccccc1,-4%,20%,9%[0.501 µM],-5%,14,-4%
COCCCNC(=O)C1CCN(Cc2cc3ccccc3n2Cc2cccc(C)c2)CC1,?,2%,0%[59 µM],-32%,.,.
CC(C)(C)OC(=O)CNC(=O)c1nc[nH]c1C(=O)N1CCN(C(=O)OC(C)(C)C)CC1,-7%,24%,79µM*,-3%,-7,6%
COc1ccc(-c2coc3c(C(=O)NCC(C)C)cccc23)c(C)c1,.,.,.,.,8,.
N#Cc1c(Nc2ccc(Cl)cc2)s[nH]c1=O,-5%,-5%,.,79µM*,?,.
O=C(c1cc(C2CC2)on1)N1CCN(C(c2ccccc2)c2ccccc2)CC1,-6%,43%,?,-16%,0,4%
CC(=O)N1c2ccccc2CC1C(=O)NCc1cccc(Cl)c1 (stereo unspecified),0%,25%,3%[59 µM],3%,.,.
Cc1ccc2c(Cl)cc(Cl)c(OCC(=O)Nc3cccc(S(=O)(=O)N(C)C)c3)c2n1,5%,36%,17%[59 µM],-1%,-3,5%
